Inconclusive results are not listed. Active and inactive are the calls of the source. Calls follow the shape of the dose curve; as a rule, active = well fitted inhibition curve with a large enough effect; inconclusive = small, poorly fitted or top-dose-only effect; inactive = flat fitted curve, though single readings scatter.
How the values were obtained:
Experiment in all cases: qHTS profiling for inhibitors of Plasmodium falciparum proliferation (AID 504749); also: nearly all actives have a fitted effect of over 60% in size
Conditions in all cases: P. falciparum in erythrocytes, SYBR Green DNA, 72 h; series mostly up to 12.8 µM
AA1029 = system: AA1029
How it was run: (§1)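 Three-day growth assay of blood-stage parasites in erythrocytes (0.3% parasitemia, 2.5% hematocrit) at 37 C, 5% CO2, quantified by SYBR Green DNA staining after overnight detergent lysis.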

AS120 = system: AS120
How it was run: as §1

CP185 = system: CP185
How it was run: as §1

CP191 = system: CP191
How it was run: as §1

CP192 = system: CP192
How it was run: as §1

CP211 = system: CP211
How it was run: as §1

CP247 = system: CP247
How it was run: as §1

CP252 = system: CP252
How it was run: as §1

CP256 = system: CP256
How it was run: as §1

CP265 = system: CP265
How it was run: as §1

CP268 = system: CP268
How it was run: as §1

CP291 = system: CP291
How it was run: as §1

CP297 = system: CP297
How it was run: as §1

Dd2 = system: Dd2
How it was run: as §1

ECU = system: ECU
How it was run: as §1

JCK = system: JCK
How it was run: as §1

N140 = system: N140
How it was run: as §1

PC15 = system: PC15
How it was run: as §1

PC26 = system: PC26
How it was run: as §1

SC27B = system: SC27B
How it was run: as §1

Measured: Potency
Potency is read from the fitted curve at half-maximal effect.

CNC1CC(N)[C@H](O)[C@@H](O[C@@H]2OC(CO)C3OC4(OC(C(N)CO)C(O)C(O)C4O)O[C@@H]3[C@H]2O)C1O (stereo partly drawn)
inactive: all assays above

Nc1nc2ncc(CNc3ccc(C(=O)NC(CCC(=O)O)C(=O)O)cc3)nc2c(=O)[nH]1 (stereo not drawn)
inactive: all assays above

O=C1OC(CO)C(O)C(O)C1O (stereo not drawn)
inactive: all assays above

COc1ccc2cc1Oc1ccc(cc1)CC1c3c(cc4c(c3Oc3cc5c(cc3OC)CCN(C)C5C2)OCO4)CCN1C (stereo not drawn)
active: AA1029 3.55 µM | AS120 3.98 µM | CP185 7.94 µM | CP191 5.01 µM | CP211 12 µM | CP247 5.62 µM | CP252 8.91 µM | CP256 10 µM | CP265 8.91 µM | CP268 13.5 µM | CP291 12 µM | CP297 10.7 µM | Dd2 2.24 µM | ECU 8.91 µM | N140 3.16 µM | PC26 12 µM | SC27B 7.08 µM

CN(C)CCCOC1C(C(O)CO)OC2OC(C)(C)O[C@@H]21 (stereo partly drawn)
inactive: all assays above

C[C@]12CCC(=O)C=C1CCC1C2C(=O)C[C@]2(C)C1CC[C@]2(O)C(=O)CO (stereo partly drawn)
inactive: all assays above

CC1(C)SC2C(N3C(=O)C(c4ccccc4)NC3(C)C)C(=O)N2C1C(=O)O (stereo not drawn)
inactive: all assays above

CCCC(=O)O[C@]1(C(=O)CO)CCC2[C@@H]3CCC4=CC(=O)CC[C@]4(C)C3C(O)C[C@]21C (stereo partly drawn)
inactive: all assays above

CCC(CCC(C)C1CCC2C3CC=C4CC(O)CC[C@@]4(C)C3CC[C@@]12C)C(C)C (stereo partly drawn)
inactive: all assays above

CN1CC(=O)N=C1N
inactive: all assays above

CCC(C)C(=O)OC1CC(O)C=C2C=CC(C)C(CCC(O)CC(O)CC(=O)O)C21 (stereo not drawn)
inactive: all assays above

CC(=O)O[C@@]1(C(C)=O)CCC2C3CC(C)C4=CC(=O)CC[C@@]4(C)C3CC[C@]21C (stereo partly drawn)
inactive: CP192 | CP211 | CP268 | CP291 | CP297 | JCK | PC26

C=Cc1c(C)/c2[n-]/c1=C\c1[n-]c(c(CC)c1C)/C=c1\[n-]c3c(c1C)C(=O)C(C(=O)[O-])C=3c1[n-]c(c(C)c1CCC(=O)[O-])\C=2.[Cu].[Na+].[Na+] (stereo not drawn)
inactive: CP185 | CP211 | CP256 | CP265 | CP268 | CP291 | JCK

C[C@@]12CCC(=O)C=C1C=CC1C2CC[C@]2(C)C1CC[C@@]21CCC(=O)O1 (stereo partly drawn)
not listed: CP185 | CP247 | N140
inactive: all other assays above

Source: PubChem BioAssay (NCATS)
